# From ChEMBL document CHEMBL1961873, “Compounds: GSK PKIS; Assays: Nanosyn kinase panel” (2012)
# Tests used:
# [1] = target: Mitogen-activated protein kinase kinase kinase kinase 4 (Homo sapiens) (UniProt O95819); conditions: at 1 µM;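 note: reported figure is an averaged inhibition value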
# [2] = target: Dual specificity mitogen-activated protein kinase kinase 1 (Homo sapiens) (UniProt Q02750); conditions: at 0.1 µM
# [3] = target: Dual specificity mitogen-activated protein kinase kinase 1 (Homo sapiens) (UniProt Q02750); conditions: at 1 µM
# [4] = target: Misshapen-like kinase 1 (Homo sapiens) (UniProt Q8N4C8); conditions: at 0.1 µM
# [5] = target: Misshapen-like kinase 1 (Homo sapiens) (UniProt Q8N4C8); conditions: at 1 µM
# [6] = target: T1, Serine/threonine-protein kinase 4 (Homo sapiens) (UniProt Q13043); conditions: at 0.1 µM
# T1 sequence (whole entry): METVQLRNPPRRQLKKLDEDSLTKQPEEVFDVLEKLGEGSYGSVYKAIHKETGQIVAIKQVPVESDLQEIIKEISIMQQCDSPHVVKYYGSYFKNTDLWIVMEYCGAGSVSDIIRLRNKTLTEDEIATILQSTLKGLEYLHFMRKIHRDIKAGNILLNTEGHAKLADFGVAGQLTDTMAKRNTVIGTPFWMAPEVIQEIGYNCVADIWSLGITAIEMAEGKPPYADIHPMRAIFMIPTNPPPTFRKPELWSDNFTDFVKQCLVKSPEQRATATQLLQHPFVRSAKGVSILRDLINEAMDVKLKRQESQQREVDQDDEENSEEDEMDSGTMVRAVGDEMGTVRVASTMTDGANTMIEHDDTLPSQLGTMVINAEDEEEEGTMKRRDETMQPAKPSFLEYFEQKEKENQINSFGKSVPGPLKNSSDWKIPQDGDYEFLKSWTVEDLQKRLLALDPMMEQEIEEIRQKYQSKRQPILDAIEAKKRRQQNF
# [7] = target: T1, Serine/threonine-protein kinase 4 (Homo sapiens); conditions: at 1 µM
# [8] = target: T2, Serine/threonine-protein kinase 3 (Homo sapiens) (UniProt Q13188); conditions: at 0.1 µM
# T2 sequence (whole entry): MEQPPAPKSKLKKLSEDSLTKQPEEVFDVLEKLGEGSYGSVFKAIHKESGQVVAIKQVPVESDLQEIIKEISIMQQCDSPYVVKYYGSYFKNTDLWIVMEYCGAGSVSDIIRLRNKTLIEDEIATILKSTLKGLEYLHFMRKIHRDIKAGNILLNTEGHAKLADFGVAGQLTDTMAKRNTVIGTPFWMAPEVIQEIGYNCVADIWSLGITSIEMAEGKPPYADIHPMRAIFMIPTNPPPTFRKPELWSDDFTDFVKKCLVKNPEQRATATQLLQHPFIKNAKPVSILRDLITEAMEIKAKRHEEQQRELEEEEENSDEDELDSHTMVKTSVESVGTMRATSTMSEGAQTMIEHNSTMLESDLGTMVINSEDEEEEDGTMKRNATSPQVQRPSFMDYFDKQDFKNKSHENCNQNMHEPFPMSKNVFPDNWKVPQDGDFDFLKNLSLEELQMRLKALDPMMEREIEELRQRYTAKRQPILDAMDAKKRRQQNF
# [9] = target: T2, Serine/threonine-protein kinase 3 (Homo sapiens); conditions: at 1 µM
# [10] = target: Serine/threonine-protein kinase 26 (Homo sapiens) (UniProt Q9P289); conditions: at 0.1 µM
# Sequence of Serine/threonine-protein kinase 26 (Homo sapiens) (Q9P289 2-416 limits assumed): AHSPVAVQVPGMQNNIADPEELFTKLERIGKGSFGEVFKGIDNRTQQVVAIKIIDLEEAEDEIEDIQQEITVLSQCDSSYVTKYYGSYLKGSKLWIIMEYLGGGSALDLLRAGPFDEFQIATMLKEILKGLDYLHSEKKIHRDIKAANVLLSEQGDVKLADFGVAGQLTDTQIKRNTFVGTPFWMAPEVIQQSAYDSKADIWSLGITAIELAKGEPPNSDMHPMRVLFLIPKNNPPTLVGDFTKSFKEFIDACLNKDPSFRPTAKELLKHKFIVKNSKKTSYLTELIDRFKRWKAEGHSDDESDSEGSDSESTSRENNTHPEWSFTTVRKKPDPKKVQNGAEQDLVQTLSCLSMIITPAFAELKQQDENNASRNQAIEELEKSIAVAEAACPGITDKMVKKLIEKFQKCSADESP
# [11] = target: Serine/threonine-protein kinase 26 (Homo sapiens) (UniProt Q9P289); conditions: at 1 µM
# [12] = target: Serine/threonine-protein kinase PAK 1 (Homo sapiens) (UniProt Q13153); conditions: at 0.1 µM
# Sequence of Serine/threonine-protein kinase PAK 1 (Homo sapiens) (Q13153 whole entry): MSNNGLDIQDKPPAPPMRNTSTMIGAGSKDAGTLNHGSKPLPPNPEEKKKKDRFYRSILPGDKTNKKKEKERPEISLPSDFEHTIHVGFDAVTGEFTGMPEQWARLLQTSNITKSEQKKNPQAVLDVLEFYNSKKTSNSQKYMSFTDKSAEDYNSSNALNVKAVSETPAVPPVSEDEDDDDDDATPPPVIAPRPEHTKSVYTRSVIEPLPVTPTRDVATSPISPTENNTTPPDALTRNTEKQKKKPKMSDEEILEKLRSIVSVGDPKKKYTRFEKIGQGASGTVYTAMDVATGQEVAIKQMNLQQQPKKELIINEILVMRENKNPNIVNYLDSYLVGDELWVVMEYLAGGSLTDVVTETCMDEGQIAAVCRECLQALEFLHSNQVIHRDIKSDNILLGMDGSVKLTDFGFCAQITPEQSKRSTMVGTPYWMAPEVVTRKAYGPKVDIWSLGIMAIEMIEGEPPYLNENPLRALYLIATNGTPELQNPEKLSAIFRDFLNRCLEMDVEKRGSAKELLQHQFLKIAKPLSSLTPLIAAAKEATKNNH
# [13] = target: Serine/threonine-protein kinase PAK 1 (Homo sapiens) (UniProt Q13153); conditions: at 1 µM
# [14] = target: Serine/threonine-protein kinase PAK 2 (Homo sapiens) (UniProt Q13177); conditions: at 0.1 µM
# Sequence of Serine/threonine-protein kinase PAK 2 (Homo sapiens) (Q13177 whole entry): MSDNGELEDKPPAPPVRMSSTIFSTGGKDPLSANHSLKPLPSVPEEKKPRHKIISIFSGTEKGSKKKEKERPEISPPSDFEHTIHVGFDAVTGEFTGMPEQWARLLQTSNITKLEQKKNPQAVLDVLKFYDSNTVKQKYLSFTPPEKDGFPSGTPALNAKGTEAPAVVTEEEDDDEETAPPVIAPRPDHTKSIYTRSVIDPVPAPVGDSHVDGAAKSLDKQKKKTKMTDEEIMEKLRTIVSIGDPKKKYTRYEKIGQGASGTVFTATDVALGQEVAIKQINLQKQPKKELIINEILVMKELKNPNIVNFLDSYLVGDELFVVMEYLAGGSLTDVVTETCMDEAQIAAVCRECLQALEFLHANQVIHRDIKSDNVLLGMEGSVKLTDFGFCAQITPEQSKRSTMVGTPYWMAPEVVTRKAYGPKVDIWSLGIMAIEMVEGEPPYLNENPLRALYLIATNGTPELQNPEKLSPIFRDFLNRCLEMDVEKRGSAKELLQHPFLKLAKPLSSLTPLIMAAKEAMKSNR
# [15] = target: Serine/threonine-protein kinase PAK 2 (Homo sapiens) (UniProt Q13177); conditions: at 1 µM
# [16] = target: Serine/threonine-protein kinase PAK 3 (Homo sapiens) (UniProt O75914); conditions: at 0.1 µM
# Sequence of Serine/threonine-protein kinase PAK 3 (Homo sapiens) (O75914 whole entry, looked up): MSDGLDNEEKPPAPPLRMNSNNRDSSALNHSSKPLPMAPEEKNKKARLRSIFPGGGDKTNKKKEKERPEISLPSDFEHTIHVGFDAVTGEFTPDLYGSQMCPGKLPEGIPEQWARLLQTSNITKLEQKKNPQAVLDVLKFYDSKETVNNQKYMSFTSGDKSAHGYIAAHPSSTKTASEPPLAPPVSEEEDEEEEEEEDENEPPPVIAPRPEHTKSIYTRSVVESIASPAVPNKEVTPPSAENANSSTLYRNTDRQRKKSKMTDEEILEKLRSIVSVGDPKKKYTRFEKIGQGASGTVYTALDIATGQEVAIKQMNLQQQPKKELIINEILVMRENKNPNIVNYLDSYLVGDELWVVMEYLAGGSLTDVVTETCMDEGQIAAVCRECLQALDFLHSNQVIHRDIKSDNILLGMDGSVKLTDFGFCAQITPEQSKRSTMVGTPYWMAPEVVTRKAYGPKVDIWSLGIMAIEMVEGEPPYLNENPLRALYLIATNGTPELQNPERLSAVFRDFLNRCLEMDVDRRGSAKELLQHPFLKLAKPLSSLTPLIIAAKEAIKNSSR
# [17] = target: Serine/threonine-protein kinase PAK 3 (Homo sapiens) (UniProt O75914); conditions: at 1 µM
# [18] = target: Serine/threonine-protein kinase PAK 5 (Homo sapiens) (UniProt Q9P286); conditions: at 0.1 µM
# Sequence of Serine/threonine-protein kinase PAK 5 (Homo sapiens) (Q9P286 whole entry, looked up): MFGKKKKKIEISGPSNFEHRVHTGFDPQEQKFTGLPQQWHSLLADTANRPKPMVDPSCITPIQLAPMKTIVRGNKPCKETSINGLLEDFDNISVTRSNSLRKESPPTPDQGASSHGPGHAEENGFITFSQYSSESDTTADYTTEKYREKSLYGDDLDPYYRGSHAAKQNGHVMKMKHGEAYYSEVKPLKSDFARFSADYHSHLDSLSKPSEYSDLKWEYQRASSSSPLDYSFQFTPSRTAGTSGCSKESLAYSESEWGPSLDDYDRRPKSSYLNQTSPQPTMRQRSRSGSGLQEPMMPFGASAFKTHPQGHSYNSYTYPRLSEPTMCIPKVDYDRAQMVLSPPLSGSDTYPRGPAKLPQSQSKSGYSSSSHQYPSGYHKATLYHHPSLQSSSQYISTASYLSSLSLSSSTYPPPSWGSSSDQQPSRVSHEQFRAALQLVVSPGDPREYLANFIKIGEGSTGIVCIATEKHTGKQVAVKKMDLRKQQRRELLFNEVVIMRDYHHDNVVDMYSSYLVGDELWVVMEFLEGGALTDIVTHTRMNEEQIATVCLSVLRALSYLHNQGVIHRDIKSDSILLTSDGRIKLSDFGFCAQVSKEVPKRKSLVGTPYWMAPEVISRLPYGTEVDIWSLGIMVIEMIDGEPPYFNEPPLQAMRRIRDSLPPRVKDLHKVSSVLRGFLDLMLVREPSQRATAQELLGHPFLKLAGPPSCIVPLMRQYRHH
# [19] = target: Serine/threonine-protein kinase PAK 5 (Homo sapiens) (UniProt Q9P286); conditions: at 1 µM
# [20] = target: Serine/threonine-protein kinase PAK 6 (Homo sapiens) (UniProt Q9NQU5); conditions: at 0.1 µM;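 note: mean PAK6 inhibition reported from the GSK PKIS screen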
# Sequence of Dual specificity mitogen-activated protein kinase kinase 1 (Homo sapiens) (Q02750 whole entry): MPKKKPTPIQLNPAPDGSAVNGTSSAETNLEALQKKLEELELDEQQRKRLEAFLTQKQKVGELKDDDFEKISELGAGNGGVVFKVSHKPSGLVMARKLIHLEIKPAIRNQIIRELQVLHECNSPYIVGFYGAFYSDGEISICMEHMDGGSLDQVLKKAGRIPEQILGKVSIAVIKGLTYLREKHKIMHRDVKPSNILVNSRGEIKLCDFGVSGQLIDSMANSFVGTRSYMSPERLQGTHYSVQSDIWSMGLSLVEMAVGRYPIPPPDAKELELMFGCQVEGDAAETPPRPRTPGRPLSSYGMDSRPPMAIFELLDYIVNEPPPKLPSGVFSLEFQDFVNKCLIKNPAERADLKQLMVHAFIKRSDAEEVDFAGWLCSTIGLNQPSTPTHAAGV
# Sequence of Mitogen-activated protein kinase kinase kinase kinase 4 (Homo sapiens) (O95819 2-1239 limits assumed): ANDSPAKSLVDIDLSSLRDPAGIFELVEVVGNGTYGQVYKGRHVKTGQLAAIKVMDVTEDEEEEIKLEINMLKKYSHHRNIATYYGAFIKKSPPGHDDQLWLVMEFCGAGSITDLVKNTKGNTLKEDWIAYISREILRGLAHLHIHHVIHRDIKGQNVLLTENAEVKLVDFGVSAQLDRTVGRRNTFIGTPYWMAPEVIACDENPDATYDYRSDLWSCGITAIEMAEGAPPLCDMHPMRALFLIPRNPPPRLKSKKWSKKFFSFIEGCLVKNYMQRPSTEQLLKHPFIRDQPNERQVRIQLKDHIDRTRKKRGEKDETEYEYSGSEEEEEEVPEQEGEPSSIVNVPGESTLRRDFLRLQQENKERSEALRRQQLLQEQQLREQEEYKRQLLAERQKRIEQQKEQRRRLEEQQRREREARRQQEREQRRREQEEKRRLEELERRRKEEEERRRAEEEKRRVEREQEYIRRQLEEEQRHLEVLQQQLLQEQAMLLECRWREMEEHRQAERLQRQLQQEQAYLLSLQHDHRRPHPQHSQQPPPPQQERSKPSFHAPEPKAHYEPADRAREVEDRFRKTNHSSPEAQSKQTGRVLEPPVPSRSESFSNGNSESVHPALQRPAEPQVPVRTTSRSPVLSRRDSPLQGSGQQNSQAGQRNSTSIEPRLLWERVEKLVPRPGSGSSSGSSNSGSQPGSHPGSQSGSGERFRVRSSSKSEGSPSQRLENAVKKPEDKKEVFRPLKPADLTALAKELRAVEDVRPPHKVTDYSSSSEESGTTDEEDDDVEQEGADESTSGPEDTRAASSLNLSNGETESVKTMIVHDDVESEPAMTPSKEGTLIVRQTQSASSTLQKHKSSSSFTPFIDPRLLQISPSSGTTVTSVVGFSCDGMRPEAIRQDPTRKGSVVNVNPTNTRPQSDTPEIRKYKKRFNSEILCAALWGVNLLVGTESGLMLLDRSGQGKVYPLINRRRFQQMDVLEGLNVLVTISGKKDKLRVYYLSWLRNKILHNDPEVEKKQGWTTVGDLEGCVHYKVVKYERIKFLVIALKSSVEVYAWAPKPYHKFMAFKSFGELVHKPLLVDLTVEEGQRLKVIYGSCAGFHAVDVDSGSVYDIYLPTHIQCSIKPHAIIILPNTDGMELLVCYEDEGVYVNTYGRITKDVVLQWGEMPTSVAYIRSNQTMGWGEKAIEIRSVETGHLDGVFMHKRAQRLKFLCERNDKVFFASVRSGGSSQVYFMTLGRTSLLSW
Structure (SMILES),inhibition [1],inhibition [2],inhibition [3],inhibition [4],inhibition [5],inhibition [6],inhibition [7],inhibition [8],inhibition [9],inhibition [10],inhibition [11],inhibition [12],inhibition [13],inhibition [14],inhibition [15],inhibition [16],inhibition [17],inhibition [18],inhibition [19],inhibition [20]
COc1cc2ncn(-c3cc(OCCc4ccccc4)c(C(N)=O)s3)c2cc1OC,26.2%,3.24%,2.39%,5.52%,18.8%,2.99%,13.6%,2.95%,11%,-1.7%,-2.27%,-1.36%,5.32%,0.32%,-0.01%,2.35%,2.82%,-3.93%,-5.75%,1.18%
COc1cc(C)c(N(C)C(=O)CN(C)C)cc1Nc1nc(Nc2cccc(F)c2C(N)=O)c2cc[nH]c2n1,4.77%,2.7%,4.56%,2.85%,1.74%,4.57%,4.81%,5.2%,4.32%,-0.43%,-1.63%,1.45%,0.54%,1.63%,0.77%,1.47%,2.79%,1.86%,1.84%,-1.02%
COc1cc(Nc2ncc3c(C)nc(-c4cccc(C(F)(F)F)c4)n3n2)cc(OC)c1OC,34%,4.45%,10.7%,10.5%,29.2%,7.12%,17.8%,6.69%,13.2%,0.97%,5.84%,6.01%,8.56%,1.46%,2.81%,3.31%,7.5%,5.75%,15.9%,-0.28%
Fc1ccc(-c2nc3n(c2-c2ccncc2)CCS3)cc1,18.3%,5.23%,5.11%,6.96%,14%,3.57%,4.41%,3.46%,3.73%,-1.69%,-1.08%,6.15%,8.39%,3.06%,1.6%,4.5%,4.49%,-6.84%,-7.5%,9.34%
c1ccc(-c2n[nH]cc2-c2ccnc(-c3ccc(OCCN4CCOCC4)cc3)c2)nc1,77.5%,-0.91%,-0.3%,20.2%,69.2%,1.73%,2.13%,2.06%,0.12%,5.82%,2.93%,-0.81%,5.57%,1.69%,0.57%,3.54%,3.78%,-6.65%,4.04%,7.57%
O=C1NC(=O)C(c2cccc(Cl)c2)=C1Nc1ccc(Cl)c(C(=O)O)c1,8.37%,5.3%,2.84%,4.74%,7.9%,5.13%,7.28%,6.05%,9.28%,0.55%,0.53%,4.41%,6.62%,2.04%,0.87%,3.53%,3.74%,0.06%,0.5%,-2.69%
CNC(=O)c1cncc(/C=C/c2c(C)cccc2C)c1,7.57%,-0.07%,0.41%,1.75%,3.59%,2.23%,3.51%,2.27%,2.73%,0.91%,2.22%,0.04%,3.72%,1.52%,-0.05%,-0.14%,0.85%,7.14%,2.41%,
Fc1ccc(-c2ncn(CCCN3CCOCC3)c2-c2ccncc2)cc1,5.83%,-0.25%,0.32%,1.73%,2.89%,1.3%,4.22%,-0.13%,2.5%,0.94%,0.15%,2.56%,3.02%,-0.59%,-0.77%,0.6%,0.53%,,,-0.97%
COc1cc(Nc2ncc3c(C)nc(-c4cccc(Oc5ccccc5)c4)n3n2)cc(OC)c1OC,5.36%,2.88%,9.12%,1.96%,2.84%,5.41%,6.48%,5.14%,4.82%,-0.33%,-2.15%,4.4%,3.74%,1.49%,1.12%,2.09%,4.11%,1.86%,4.51%,-2.06%
CCc1nccc2c1nc(-c1nonc1N)n2CC,6.31%,1.12%,1.54%,3.5%,3.84%,-1.14%,-0.39%,,,-1.4%,-1.83%,3.29%,3.71%,0.74%,1.13%,0.51%,1.09%,,,3.51%
NC(=O)c1cc(-c2ccc(F)cc2)cc(-c2ccncc2)c1N,9.21%,5.61%,3.83%,4.49%,10%,3.76%,5.59%,4.31%,5.48%,-2.72%,-1.28%,5.31%,6.13%,0.6%,1.36%,4.12%,4.25%,-1.26%,1.21%,-6.76%
CCS(=O)(=O)c1ccc(OC)c(Nc2ncc(-c3ccccc3Cl)o2)c1,24.2%,-0.28%,0.4%,4.25%,22.4%,1.96%,5.89%,1.11%,2.6%,1.19%,1.46%,-0.73%,-1.58%,1.78%,0.49%,-0.53%,0.98%,3.82%,17.3%,-6.91%
COc1cc(N2CCN(C(C)C)CC2)ccc1Nc1nc(Nc2ccc(F)cc2C(=O)NC[C@@H](O)CO)c2cc[nH]c2n1,13.6%,6.5%,5.77%,7.5%,12%,4.86%,6.99%,6.36%,7.9%,-1.23%,-2.64%,4.77%,11.8%,1.33%,1.54%,4.85%,6.19%,2.5%,-2.48%,5.3%
NCc1ccc(-n2c(-c3nonc3N)nc3cnccc32)cc1,20.3%,8.09%,8.5%,11.2%,16.3%,9.89%,19.6%,10.2%,13.1%,0.95%,-0.73%,12%,11.4%,3.24%,4.52%,5.94%,6.83%,,-2.63%,-1.38%
